From PubChem BioAssay (Tox21)
Calls of active or inactive are those of the source. Calls come from the whole dose curve; as a rule, active = well fitted curve in the direction sought with a large enough effect in the repeat runs; inconclusive = weak or mixed curves; inactive = flat fitted curve, though single readings scatter.

Assay: qHTS assay to test for compound auto fluorescence at 590 nm (red) in HEK293 cell free culture (AID 720683)
Details: cell-free medium autofluorescence, Ex540/Em590 red; series mostly up to 91.3 µM
From the text: U.S. Tox21 Program National Center for Advancing Translational Sciences [NCATS] NIH Chemical Genomics Center [NCGC] U.S. Environmental Protection Agency [EPA] National Institutes of Environmental Health Sciences [NIEHS] National Toxicology Program [NTP] U.S. Food and Drug Administration [FDA] Tox21 Assay Overview: Compound auto fluorescence often interferes with screening of the compound library against various biological targets and signaling pathways. Some of these compounds may have fluorophoric properties. Such properties may interfere with the assay outputs resulting in false positives and/or negatives. To decrease such complications and ensure the compound activities are relevant in terms of biological response, the Tox21 10K compound library was screened for auto fluorescence. From the fluorophores used as reporter signals in our screening assays, the auto fluorescence equivalencies of compounds against three fluorophores have been evaluated: Triamterene, Fluorescein and Rose Bengal sodium for blue, green and red fluorescence, respectively. The fluorescence intensities were measured using Excitation/Emission wavelengths at 405/460nm, 485/535nm and 540/590nm for blue, green and red labels, respectively. This assay includes the red fluorescence data.
Tox21 Assay Protocol Summary: 5 uL of culture medium (DMEM containing 10% FBS) per well was dispensed into black wall/clear bottom 1536-well plates using a Multidrop Combi Dispenser (ThermoFisher Scientific, Waltham, MA). After 23 nL compound or DMSO vehicle was transferred into assay plate by a pintool work station (Kalypsys, San Diego, CA), fluorescence intensities in the assay plates were measured by an Envision (PerkinElmer, Shelton, CT) plate reader using three labels for measuring blue, green and red fluorescence at […] 460, 535 and 590nm respectively.
% is set by controls: 0 for no effect and ±100 for the full control effect.

| Structure (SMILES) | outcome | fluorescence, % of fluorescent control |
| --- | --- | --- |
| CCOP(=O)(OCC)Oc1nc(Cl)c(Cl)cc1Cl | inactive | – |
| CCCCCON=O | inactive | – |
| CC(C)[C@@H](Nc1ccc(C(F)(F)F)cc1Cl)C(=O)OC(C#N)c1cccc(Oc2ccccc2)c1 (stereo not given in full) | inactive | – |
| COc1ccc2c(c1OC)C(=O)O[C@@H]2[C@H]1c2cc3c(cc2CCN1C)OCO3 | inactive | – |
| CSC(=O)c1c(C(F)F)nc(C(F)(F)F)c(C(=O)SC)c1CC(C)C | inactive | – |
| CCCCN(CCCC)C(=S)S | inactive | – |
| C[N+]1(C)[C@@H]2CC[C@H]1CC(OC(=O)C(CO)c1ccccc1)C2 (stereo not given in full) | inactive | – |
| CN1[C@@H]2CC[C@H]1CC(O)C2 (stereo not given in full) | inactive | – |
| BrCC(Br)(Br)Br | inactive | – |
| CNC(=O)O/N=C(\C)C(C)S(C)(=O)=O (stereo not given) | inactive | – |
| CCC[CH2][Sn]([CH2]CCC)([CH2]CCC)[O][Sn]([CH2]CCC)([CH2]CCC)[CH2]CCC | – | 0.113% [at 3.72 µM] (inactive) |
| [Cl-].[Cl-].[Cl-].[Yb+3] | inactive | – |
| CSSC | inactive | – |
| COCCC#N | inactive | – |
| CCCN | inactive | – |
| c1ccc(Nc2ccc(Nc3ccccc3)cc2)cc1 | inactive | – |
| CCc1cccc(C)c1N(C(=O)CCl)[C@@H](C)COC | inactive | – |
| COC(=O)N(OC)c1ccccc1COc1ccn(-c2ccc(Cl)cc2)n1 | inactive | – |
| CN(C)CCc1c[nH]c2ccccc12 | inactive | – |
| CO/N=C(/C1=NOCCO1)c1ccccc1Oc1ncnc(Oc2ccccc2Cl)c1F | inactive | – |

| Structure (SMILES) | outcome | fluorescence, % of fluorescent control |
| --- | --- | --- |
| N#CC(C#N)=NNc1cccc(Cl)c1 | inactive | – |
| Oc1cc(Cl)c(Cl)c(Cl)c1Cl | inactive | – |
| Clc1ccc(C(Cl)(Cl)Cl)cc1Cl | inactive | – |
| Cc1cccc(Cc2cnc[nH]2)c1C | inactive | – |
| Oc1cc(Cl)cc(Cl)c1 | inactive | – |
| COP(=O)(OC)O/C(=C\Cl)c1cc(Cl)c(Cl)cc1Cl | inactive | – |
| Nc1c(Cl)c(Cl)c(Cl)c(Cl)c1Cl | inactive | – |
| [O]=[Cr][O][Cr]=[O] | inactive | – |
| CCCC[N+]1(C)CCCC1 (tested in a mixture with another compound) | inactive | – |
| CNC(C)(C)Cc1ccccc1 | – | -0.277% [at 18.6 µM] (inactive) |
| CSC(C)(C)/C=N/O | inactive | – |
| CN(C)C(=S)SSC(=S)N(C)C | inactive | – |
| CN | inactive | – |
| ClC1(Cl)C2(Cl)C3(Cl)C4(Cl)C(Cl)(Cl)C5(Cl)C3(Cl)C1(Cl)C5(Cl)C24Cl (stereo not given) | inactive | – |
| CCC1COC(Cn2cncn2)(c2ccc(Cl)cc2Cl)O1 (stereo not given) | inactive | – |
| C=CCOC(=O)c1ccccc1N | inactive | – |
| Nc1ccccc1-c1ccccc1 | inactive | – |
| CCC1(CC)C(=O)N=C(O)NC1=O | inactive | – |
| Clc1c(Cl)c(Cl)c(Cl)c(Cl)c1Cl | – | 0.029% [at 3.72 µM] (inactive) |
| S=C=NCCc1ccccc1 | inactive | – |
